Results reported in PubChem BioAssay (NCI).
This is part of a sample that, as a whole, favours compounds with a hit. Of some 83,000 tested, about 20% had one in any assay.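 Plates (96-well) were seeded with cells, treated with compound at one concentration, and incubated for 48 hours before percent growth was determined.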 Unmarked numbers belong to inactive results. The source made the active and inactive calls. Rule for the calls: active = growth percent below 10; inactive = the rest.

Experiments:
Assay in all cases: NCI-60 one-dose screen, 48 h (100 = growth as untreated, 0 = no growth, -100 = all killed)
Conditions in all cases: 10 µM unless noted
SK-MEL-2 melanoma = test system: SK-MEL-2 melanoma
EKVX NSCLC = test system: EKVX NSCLC
SN12C renal = test system: SN12C renal
UO-31 renal = test system: UO-31 renal
TK-10 renal = test system: TK-10 renal
ACHN renal = test system: ACHN renal
CAKI-1 renal = test system: CAKI-1 renal
A498 renal = test system: A498 renal
CCRF-CEM leukemia = test system: CCRF-CEM leukemia
SR leukemia = test system: SR leukemia
RPMI-8226 leukemia = test system: RPMI-8226 leukemia
OVCAR-8 ovarian = test system: OVCAR-8 ovarian
OVCAR-5 ovarian = test system: OVCAR-5 ovarian
OVCAR-4 ovarian = test system: OVCAR-4 ovarian
SK-OV-3 ovarian = test system: SK-OV-3 ovarian
OVCAR-3 ovarian = test system: OVCAR-3 ovarian
HS 578T breast = test system: HS 578T breast
NCI/ADR-RES ovarian = test system: NCI/ADR-RES ovarian
IGROV1 ovarian = test system: IGROV1 ovarian
MOLT-4 leukemia = test system: MOLT-4 leukemia

SMILES	growth (SK-MEL-2 melanoma) [%]	growth (EKVX NSCLC) [%]	growth (SN12C renal) [%]	growth (UO-31 renal)	growth (TK-10 renal) [%]	growth (ACHN renal) [%]	growth (CAKI-1 renal) [%]	growth (A498 renal) [%]	growth (CCRF-CEM leukemia) [%]	growth (SR leukemia) [%]	growth (RPMI-8226 leukemia) [%]	growth (OVCAR-8 ovarian) [%]	growth (OVCAR-5 ovarian) [%]	growth (OVCAR-4 ovarian) [%]	growth (SK-OV-3 ovarian) [%]	growth (OVCAR-3 ovarian) [%]	growth (HS 578T breast) [%]	growth (NCI/ADR-RES ovarian) [%]	growth (IGROV1 ovarian) [%]	growth (MOLT-4 leukemia) [%]
Nc1ccc(F)c(Cl)c1F	108	107	104	98.7%	108	106	97.5	95	99.4	101	93.7	108	98.8	112	113	111	96.4	105	–	–
CC(=O)CSc1ncnc2nc[nH]c12	95	95.4	96.9	88.1%	88.8	93	80.9	66.1	89.3	87.8	76.6	99.2	95.8	66.9	–	91.5	116	101	–	–
S=C(NCc1ccccc1)N1CCC(CCCC2CCN(C(=S)NCc3ccccc3)CC2)CC1	114	83.5	96.8	84.4%	108	93.1	86.6	121	88.8	93.2	75.5	96.4	121	76.9	100	95	108	99.3	117	–
Nc1ccc(F)cc1F	101	105	100	98.4%	106	102	94.7	107	102	107	102	116	96.3	123	116	116	108	108	105	–
CCOC(=O)C(COS(C)(=O)=O)(COS(C)(=O)=O)C(=O)OCC	114	102	104	95.7%	111	103	100	97.5	105	–	110	103	105	107	104	106	104	103	104	96.3
Nc1cc(F)ccc1[N+](=O)[O-]	114	100	98.6	94.2%	104	104	92.2	102	110	114	106	118	97.4	106	114	115	98.7	107	98.4	–
Cc1onc(-c2c(F)cccc2Cl)c1-c1ncc(-c2ccc(Br)cc2)o1	74.8	46	34	-0.651% (active)	46.8	32.8	33.1	86.4	39.5	–	22.6	38.3	70	48	66.1	43.6	66.6	31.1	–	16.9
O=[N+]([O-])c1c(O)c(CNCCCO)cc(CNCCCO)c1O	87.9	96.1	104	63.7%	111	93.9	100	130	119	–	116	106	108	105	106	152	97.1	104	–	73.2
